FBPA coupling cs: inhibits coupling enzyme system, counter-screen for aldolase hits | 290,000 tested, 0.67% active | AID 2472 | coupling enzyme system counterscreen, AmpLite Red fluorescence | activity change, negative = inhibition, % at 58.2 µM, hits read low; in the data active means activity change below about -30%
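Compounds tested against the coupling enzymes alone at 57.5 uM final; readout was AmpLite Red fluorescence (525/598 nm) after 20 min at RT.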
Sfp PPTase inh: blocks B. subtilis Sfp PPTase activity; Biochemical Sfp PPTase activity, qHTS; 310,000 tested, 3.5% active; Q9F4F7; Potency, µM, for the others: largest response in the series, negative = inhibition, actives largely listed as inhibitors; AID 1490;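 further: the enzyme is Sfp with the accession as filed and its product quenches rhodamine fluorescence; potency means the concentration at half of the fitted maximal effect; 0% = enzyme reaction without inhibitor and -100% = no enzyme wells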
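Buffer: 50 mM Hepes-Na pH 7.6, 10 mM MgCl2, 0.01% Nonidet P-40, 0.01% BSA. Enzyme 15 nM, pre-exposed to compound 15 min; substrates then added and fluorescence change tracked over 30 min.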
ELG1 DNA repair: ELG1-dependent DNA repair inhibition; HEK293T ELG1-luciferase reporter, luminescence, 16 h; DNA damage induced by 5-fluorouridine; Potency, µM (doses to about 46.1 µM), for the others: at the top dose activity change, negative = inhibition, hits mostly inhibitors; 330,000 tested, 2.3% active; AID 504467; further: potency means the concentration at half of the fitted maximal effect; nearly all actives have a fitted effect of over 55% in size
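In this reporter screen, reduction of luminescence relative to DMSO vehicle indicated activity. Compounds and 5-fluorouridine were added together to 2,000 cells per well, incubated for 16 hr at 37 °C, then developed with ONE-Glo.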
Giardia killer: Giardia lamblia killing; Giardia lamblia trophozoite viability; 340,000 tested, 0.15% active; AID 540267; activity change, % at 7.66 µM, hits read low; in the data active means activity change below about -80%; inconclusive means between about -30% and that limit;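 further: parasites exposed to compound for two days anaerobically before the ATP read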
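Anaerobic 48 hrs incubation at 37 deg C of 100 trophozoites/well with test compounds; ATPLite 1-Step luminescence, 15-30 min RT, reports cellular ATP as viability.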
ELG1 FLuc counter: luciferase inhibition in cell-free luciferin readout for ELG1 hits. shares compounds with ELG1 DNA repair. cell-free firefly luciferase luminescence counter-screen, ViewLux. Potency, µM (top dose mostly 46.1 µM), for inactives: at the highest dose activity change, negative = inhibition, most hits filed as inhibitors. 350 tested, 3% active. AID 624247; further: potency means the concentration at half of the fitted maximal effect
ELG1 Luc conf: inhibits ELG1-dependent DNA repair in HEK293T cells, confirmed | shares compounds with ELG1 DNA repair | HEK293T ELG1-luciferase levels, luminescence; cells co-treated with 5-fluorouridine | Potency, µM (top dose mostly 46.1 µM), for inactives: top-dose activity change, negative = inhibition, most hits filed as inhibitors | 670 tested, 68% active; further: potency means the concentration at half of the fitted maximal effect; nearly all actives have a fitted effect of over 55% in size
ELG1 MMS Luc: MMS-stimulated human ELG1 repair inhibition, confirmed | HEK293T luciferase-tagged ELG1 level, MMS stimulated | shares compounds with ELG1 DNA repair | 670 tested, 53% active | Potency, µM (series often up to 46.1 µM), for inactives: at the top dose activity change, negative = inhibition, hits mostly inhibitors; further: potency means the concentration at half of the fitted maximal effect; nearly all actives have a fitted effect of over 60% in size
ELG1 5-FU: confirmation of ELG1 repair inhibitors: viability with 5FU | shares compounds with ELG1 DNA repair | cell viability with 5-FU, ELG1-dependent repair | 670 tested, under 10 active | Potency, µM (titrated, usually from 46.1 µM), inactives show at the top dose activity change, negative = viability loss, most hits filed as cytotoxic;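 further: ELG1-luc HEK293T cells cotreated with 5-fluorouridine at 10 µM final; potency means the concentration at half of the fitted maximal effect; viability measured 16 h after compound addition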
ELG1 MMS viab: confirmation of ELG1 repair inhibitors: viability with MMS; shares compounds with ELG1 DNA repair; 670 tested, 33% active; Cell viability with MMS, ELG1-dependent DNA repair; Potency, µM (top dose mostly 46.1 µM), inactives show at the highest dose activity change, negative = viability loss, hits mostly cytotoxic;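 further: ELG1-luc HEK293T cells co-treated with 10 µM MMS; potency means the concentration at half of the fitted maximal effect; viability read 16 h after compound addition; nearly all actives have a fitted effect of over 60% in size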
Cell viab unstim: unstimulated viability counter-screen for ELG1 repair hits. cell viability counter-screen, unstimulated, luminescence. 900 tested, 8% active. shares compounds with ELG1 DNA repair. AID 624252. Potency, µM (top dose mostly 45.9 µM), without a hit: at the highest dose activity change, negative = loss of viability, most hits filed as cytotoxic;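 further: potency means the concentration at half of the fitted maximal effect; compound exposure lasted 16 hours before reading; nearly all actives have a fitted effect of over 55% in size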
FLuc biochem: counter-screen for ELG1 repair inhibitors: firefly luciferase inhibition | purified firefly luciferase, luminescence counter-screen | 350 tested, 10% active | Potency, µM (top dose mostly 57.5 µM), inactives show at the top dose activity, negative = inhibition, usual class: inhibitors | shares compounds with ELG1 DNA repair; further: potency means the concentration at half of the fitted maximal effect
The depositor's hits bear a star. Compounds with a hit are over-represented: about 5.5% of the library has one in this group of screens. Unless noted, the call rests on the fitted dose curve; in most records, active means well fitted curve in the direction sought with a large enough effect; inconclusive means small, poorly fitted or top-dose-only effect, or another doubt; inactive means no such curve, though single readings can be large; an effect the other way counts as inactive or inconclusive. Unless noted, on the % scale 0 is the no-effect control and ±100 the full control effect.

`Cc1ccc(-c2cc(C(F)F)n3ncc(C(=O)Nc4c(C)nn(Cc5c(Cl)cccc5Cl)c4C)c3n2)cc1` gave FBPA coupling cs 4.7, Sfp PPTase inh 4.9%, ELG1 DNA repair 4.61µM*, Giardia killer 3.0, ELG1 FLuc counter -4.2%, ELG1 Luc conf 3.97µM*, ELG1 MMS Luc 6.1%, ELG1 5-FU inconclusive, ELG1 MMS viab 2.0%, Cell viab unstim -4.6% and FLuc biochem -5.1%.
For NS(=O)(=O)c1ccc(N=C2C(=O)Nc3ccccc32)cc1 the results were FBPA coupling cs -4.4, Sfp PPTase inh 7.3%, ELG1 DNA repair -8.4% and Giardia killer 12.3.
Screening Cc1ccc(N2CN=c3s/c(=C\c4cccnc4)c(=O)n3C2)cc1 returned FBPA coupling cs 1.0, Sfp PPTase inh -26.9%, ELG1 DNA repair 2.31µM*, Giardia killer 16.7, ELG1 FLuc counter -13.3%, ELG1 Luc conf inconclusive, ELG1 MMS Luc inconclusive, ELG1 5-FU 1.3%, ELG1 MMS viab 1.2%, Cell viab unstim inconclusive and FLuc biochem -18.8%.
For CC(C)C[C@H]1CNC(=O)C(=O)N1CC1CCN(CCc2ccc(-c3ccccc3)cc2)CC1 the results were Giardia killer 11.9.
For Cc1cc(OCC(=O)Nc2ccccc2C(N)=O)c2c(C)cc(=O)oc2c1 the results were FBPA coupling cs 1.6, Sfp PPTase inh 9.4%, ELG1 DNA repair 3.66µM*, Giardia killer -19.2, ELG1 Luc conf 12.5µM*, ELG1 MMS Luc -13.8%, ELG1 5-FU inconclusive, ELG1 MMS viab inconclusive and Cell viab unstim 2.2%.
For COc1ccc(-c2nc3cnc(N4CCNCC4)nc3n(CCc3ccccc3)c2=O)cc1 the results were FBPA coupling cs 1.8 and Sfp PPTase inh inconclusive.
Screening O=C(O)Cc1sc(-c2ccccc2)nc1-c1ccccc1 returned FBPA coupling cs 9.2, Sfp PPTase inh -4.7%, ELG1 DNA repair 12.5% and Giardia killer 2.3.
For c1ccc(Nc2nc(NCc3ccco3)nc3nccnc23)cc1 the results were Giardia killer -8.7.
`Cc1ccc(-c2ccccc2NC(=O)CS(=O)CC(=O)Nc2ccc(C)c(Cl)c2)o1` (configuration not stated) gave FBPA coupling cs 1.8, Sfp PPTase inh 6.0%, ELG1 DNA repair -14.6% and Giardia killer inconclusive.
Screening Cc1c(NC(=O)c2cc(-c3cccs3)nc3ccccc23)c(=O)n(-c2ccccc2)n1C returned FBPA coupling cs 1.9, Sfp PPTase inh 19.7%, ELG1 DNA repair 2.91µM*, Giardia killer 2.4, ELG1 FLuc counter -6.7%, ELG1 Luc conf 2.81µM*, ELG1 MMS Luc 7.92µM*, ELG1 5-FU 2.9%, ELG1 MMS viab inconclusive, Cell viab unstim inconclusive and FLuc biochem -13.1%.
Screening COc1ccc(C(=O)N2CCc3cc(OC)c(OC)cc3C2c2ccc(OC)c(OC)c2)cc1OC (configuration not stated) returned FBPA coupling cs 1.3, Sfp PPTase inh -4.2%, ELG1 DNA repair 3.66µM*, Giardia killer 9.1, ELG1 Luc conf inconclusive, ELG1 MMS Luc 15.4%, ELG1 5-FU inconclusive, ELG1 MMS viab -12.8% and Cell viab unstim -19.0%.
`COc1ccc(C2CC(c3ccncc3)=NN2c2ccc(S(N)(=O)=O)cc2)cc1` (configuration not stated) gave ELG1 DNA repair inconclusive, Giardia killer -5.9 and Cell viab unstim inconclusive.
Screening COC(=O)c1c(-c2cccc(C)c2)csc1NC(=O)C1CCCO1 (configuration not stated) returned FBPA coupling cs 1.4, Sfp PPTase inh 8.7%, ELG1 DNA repair 0.0% and Giardia killer 16.8.
O=S1(=O)[C@H]2C[C@H](CO)O[C@@]2(CO)CN1Cc1ccc(-c2cccc(Cl)c2)cc1 was read as ELG1 DNA repair 2.31µM*, Giardia killer -14.4, ELG1 Luc conf 2.5µM*, ELG1 MMS Luc -5.8%, ELG1 5-FU inconclusive, ELG1 MMS viab inconclusive and Cell viab unstim inconclusive.
Screening CCC(=O)Nc1c2c(nn1-c1ccc(C)cc1C)CSC2 returned FBPA coupling cs 6.0, Sfp PPTase inh inconclusive, ELG1 DNA repair 10.9% and Giardia killer -8.5.
Screening O=[N+]([O-])c1cc(C=Nc2cccc3c(O)cccc23)ccc1Cl returned FBPA coupling cs -8.7, Sfp PPTase inh -12.2% and ELG1 DNA repair -14.0%.
For CC(C)OCCOc1ccc2oc(-c3ccco3)cc(=O)c2c1 the results were FBPA coupling cs -1.5, Sfp PPTase inh 8.1%, ELG1 DNA repair inconclusive and Giardia killer 1.4.
`CCCCCn1c(N)c(-c2nc3ccccc3s2)c2c([N+](=O)[O-])nn(C)c(=O)c21` gave FBPA coupling cs 3.0, Sfp PPTase inh -6.3%, ELG1 DNA repair 0.731µM*, Giardia killer 25.4, ELG1 FLuc counter inconclusive, ELG1 Luc conf 5µM*, ELG1 MMS Luc 28.1µM*, ELG1 5-FU inconclusive, ELG1 MMS viab inconclusive, Cell viab unstim -4.4% and FLuc biochem -9.3%.
CCOc1ccccc1NC(=O)C(NCCc1ccc(OC)cc1)c1ccccc1 (configuration not stated) was read as Sfp PPTase inh inconclusive, ELG1 DNA repair inconclusive and Giardia killer -0.5.
For CCCn1c(N2CCN(CC(=O)c3c(C)n(C)c4ccccc34)CC2)nc2c1c(=O)[nH]c(=O)n2C the results were FBPA coupling cs 2.0, Sfp PPTase inh -2.5%, ELG1 DNA repair 7.31µM*, Giardia killer -4.0, ELG1 FLuc counter 3.1%, ELG1 Luc conf 3.15µM*, ELG1 MMS Luc inconclusive, ELG1 5-FU inconclusive, ELG1 MMS viab 1.2%, Cell viab unstim -10.3% and FLuc biochem 2.2%.

Compound activity (PubChem BioAssay)
